The list is not random: actives were taken first. Their share in the collection is about 9.9%.
IL-1B inflam inh – inhibitors of inflammasome signaling (IL-1 beta secretion). THP-1 LPS/ATP IL-1B secretion, AlphaLISA, 16 h; hits give low values. activity change, % at 57.5 µM. AID 743279. 360,000 tested, 4.7% active; in the data active = activity change below about -50%; inconclusive = mostly about -30% to -49%
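Secreted IL-1B measured by AlphaLISA bead assay after 16 h compound exposure of THP-1 cells; compounds (final up to 57.5 uM) added 1 h before LPS (250 ng/mL) and ATP (1.25 mM) stimulation; lower signal means less secretion.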
MCF10A rereplic – induces DNA re-replication in MCF 10a normal breast cells. MCF 10A DNA re-replication, Hoechst nuclear intensity, 48 h. Potency, µM (series often up to 46.1 µM), most hits filed as activators. 350,000 tested, 2.9% active. AID 624296; note: nearly all actives have a fitted effect of over 50% in size
SW480 rerep – inducers of DNA re-replication in SW480 colon cancer cells. SW480 DNA re-replication, Hoechst DNA content imaging, 48 h. Potency, µM (series often up to 46.1 µM), hits mostly activators. 340,000 tested, 1.8% active. AID 624297; note: nearly all actives have a fitted effect of over 55% in size
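First, 250 cells per well were seeded. Next, compound or vehicle (23 nL) was pinned in, plates sat 48 hr at 37 C. Finally Hoechst was added for 40 min before fluorescence scanning.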
KB-3-1 cytotox – kills parental KB-3-1 adenocarcinoma cells. KB-3-1 viability, CellTiter-Glo ATP luminescence, 72 h. Potency, µM (titrated, usually from 46.1 µM), most hits filed as cytotoxic. 400,000 tested, 1.4% active; note: nearly all actives have a fitted effect of over 60% in size
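Screening of KB-3-1 cells (DMEM, 10% FBS, phenol-red free) ran from lowest to highest compound concentration; after 72 h at 37 °C viability was read luminescently and curves fitted.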
KB-V1 MDR tox – kills drug-selected multidrug resistant KB-V1 cells; KB-V1 MDR cells viability, CellTiter-Glo, 72 h; Potency, µM (doses to about 46.1 µM), usual class: cytotoxic; 400,000 tested, 3.4% active; note: nearly all actives have a fitted effect of over 60% in size
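Potencies derive from concentration-effect curves fitted to normalized luminescence (CellTiter-Glo) of KB-V1 cells treated for 72 h at 37 degrees C in phenol-red-free DMEM containing 10% FBS.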
Numbers stand for hits; i = inactive; ? = inconclusive; nt = no result given; [ ] = remark or other dose. Unless noted, calls come from the whole dose curve; as a rule, active = well fitted curve in the direction sought with a large enough effect; inconclusive = small, poorly fitted or top-dose-only effect, or another doubt; inactive = no such curve, though single readings can be large; an effect the other way counts as inactive or inconclusive.

SMILES | IL-1B inflam inh | MCF10A rereplic | SW480 rerep | KB-3-1 cytotox | KB-V1 MDR tox
CC12CCC(C(=O)N/N=C/c3ccc(O)cc3)(OC1=O)C2(C)C (stereo not drawn) | i | i | i | i | i
COc1ccccc1N=c1scc(-c2ccc3c(c2)NC(=O)CO3)n1CC1CCCO1 (stereo not drawn) | i | ? | i | i | i
COc1ccc(N(CC(=O)NCCc2ccccc2)S(=O)(=O)c2ccccc2)c(OC)c1 | nt | nt | nt | i | i
CCCCNC(=O)C1CCC(CNS(=O)(=O)c2ccc(Cl)cc2)CC1 (stereo not drawn) | nt | nt | nt | i | i
CC[n+]1c(/C=C(\C)OC)sc2ccccc21 | i | i | i | i | i
O=C(NCCOc1ccccc1)c1cc(C(=O)NCCOc2ccccc2)cc([N+](=O)[O-])c1 | i | i | ? | ? | 3.66µM
O=S(=O)(CS(=O)(=O)c1ccc(Cl)cc1)c1ccc(Cl)cc1 | nt | 21µM | i | i | i
COc1ccc(CCNC(=O)CN(c2cc(OC)ccc2OC)S(=O)(=O)c2ccccc2)cc1 | i | i | i | i | 23µM
CCN1/C(=C/c2ccc3cc(C)ccc3[n+]2CC)Sc2cc(C)c(C)cc21 | -98.0 | i[9.22 µM] | ? | 1.84µM | ?
O=C(CSC1=NCCN1)NC1CCCCCC1 | -96.8 | ? | i | i | i
CC1Sc2ccc(S(=O)(=O)N3CCC(C(=O)NCCc4ccccc4)CC3)cc2NC1=O (stereo not drawn) | i | i | ? | i | i
[2H]C([2H])(CCOS(N)(=O)=O)c1ccccc1 | i | i | i[9.22 µM] | i | ?
S=C(N/N=C/c1ccc(Cl)c(Cl)c1)Nc1ccccc1Cl | i | i | ? | 21µM | i
O=C(NC(=S)NCc1ccc(F)cc1)c1ccccc1 | i | i | ? | i | 21µM
CCOc1ccccc1C(=O)Oc1c(S(=O)(=O)c2ccc(C)cc2)c(C)nn1-c1ccccc1 | nt | nt | nt | i | i
O=C(Cc1cccc(C(F)(F)F)c1)Nc1cc(S(=O)(=O)N2CCOCC2)ccc1N1CCCC1 | i | ? | i | i | i
O=C1C(=C(I)I)c2ccccc2-c2ccccc21 | -101 | ? | 5.8µM | ? | 15µM
CN1CCN(NC(=O)c2cc(-c3ccc(Cl)s3)nc3ccccc23)CC1 | i | 15µM | 16µM | i | i
COc1ccc(/C=C/C(=O)N(C)CC(=O)Nc2cccc(F)c2)cc1S(=O)(=O)N1CCCCC1 | i | ? | 21µM | 21µM | i
CCCN(C(=O)CCc1nc(-c2ccccc2F)no1)c1ccc(CC)cc1 | nt | nt | nt | i | ?
CCN(CC)CCOC(=O)c1ccc(N/C=C(/C#N)c2nc(-c3ccc(OC)cc3)cs2)cc1 | i | ? | ? | i | i
COc1ccc(CCNC(=O)CN(c2ccccc2OC)S(=O)(=O)c2ccc(C)cc2)cc1 | -51 | i | ? | ? | i
NC(=O)C1CCN(c2ncc(-c3cccc(N4CCCC4)c3)s2)CC1 | nt | nt | nt | i | ?
CS(=O)(=O)NCCSc1cc(C(F)(F)F)nc2ccccc12 | nt | i | i | i | i
COc1ccc(S(=O)(=O)N2CCOC23CCN(S(C)(=O)=O)CC3)cc1 | i | i | 5.2µM | i | i
SMILES | IL-1B inflam inh | MCF10A rereplic | SW480 rerep | KB-3-1 cytotox | KB-V1 MDR tox
Cc1onc(-c2ccccc2)c1C(=O)Nc1cc(C(F)(F)F)ccc1N1CCOCC1 | i | 5µM | 11µM | 5.8µM | 5.2µM
Cc1ccc(NS(=O)(=O)c2cc3c(cc2Cl)CCC(=O)N3)cc1Cl | nt | nt | nt | i | i
Clc1cccc(Cl)c1CSc1nnc(CN2CCOCC2)n1-c1ccccc1 | i | ? | i | i | i
CCC(=O)Nc1nc2ccc(NC(=O)c3cc(OC)c(OC)c(OC)c3)cc2s1 | -52.5 | ? | i | i | i
CCN(CC)c1ccc(CN2CCCCCC2)cc1 | i | ? | ? | ? | 18µM
Cc1ccc(Cn2c(C)c3cnn(CC(=O)NCCc4ccc(Cl)cc4)c(=O)c3c2C)cc1 | nt | nt | nt | i | i
C=C1CCc2c([nH]c3ccc(OCC(C)C)cc23)C1=O | -98.8 | 4.61µM | ? | ? | ?
CNc1ccc(C=C2C=Cc3ccccc32)cc1 | -73 | i | i | i | i
Cc1nc(CN2CCCCC2)cc(=O)[nH]1 | i | ? | i | ? | i
Cn1cc(CN(CCCN2CCOCC2)C(=S)Nc2cccc(Cl)c2)c2ccccc21 | i | 23µM | 16µM | i | i
CCOC(=O)C1(S(=O)(=O)c2ccc(Cl)cc2)CCN(Cc2ccc(Cl)cc2)CC1 | i | i | ? | ? | 8.2µM
